EWS-Fli inh – EWS/Fli-driven NR0B1 reporter inhibitors, primary screen, A673 cells, NR0B1 luciferase, luminescence, MLPCN library | viability-normalised | inhibition, % at 12.6 µM | actives 0.67% (n = 350,000) | AID 651661, 2012;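 active = mean inhibition of at least 50% after viability correction, with every replicate also passing that limit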;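 note: firefly luciferase signal divided by Alamar Blue viability fluorescence both relative to DMSO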
Env fusion inh – inhibitors of HIV-1 Env-driven cell-cell fusion, primary screen, HeLa-JRFL effector, CEM21 target cells, luciferase. inhibition, % at 12.3 µM. AID 651610, 2012. actives 1.1% (n = 360,000);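 active = mean replicate inhibition score of at least 50 and every replicate individually at or above 50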
GSIS activator – GLuc luminescence reporter in INS-1E cells, primary screen for activators of glucose-dependent secretion of insulin | INS-1E GLuc reporter insulin secretion, 2-3 h | activation, % at 16.6 µM | actives 0.61% (n = 370,000) | AID 743287, 2014;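 active = lowest replicate activation of at least 40%, so every replicate reaches that level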
PAX8 reporter – inhibitors of PAX8-driven TPO luciferase reporter, primary screen, RMG-I cells, single concentration | SteadyGlo, 24 h | inhibition, % at 12.6 µM | actives 1.2% (n = 360,000) | AID 652154, 2013;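 active = mean replicate inhibition at least 60% with every replicate also reaching 60%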;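 note: luciferase light reporting Pax8 driven TPO promoter activity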
PGC1a acetyl inh – inhibitors of PGC1a acetylation signal, primary screen, cell-based, U2OS, AlphaScreen, inhibitor mode; AlphaScreen anti-acetyl-lysine; with virally co-expressed GCN5 acetyltransferase; inhibition, % at 15.6 µM; actives 0.17% (n = 350,000);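 active = every replicate shows inhibition of at least 40%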
F508del corr – F508del CFTR correction, initial screen, CFBE line, single point; activity (quench increase), % at 7.58 µM; actives 0.36% (n = 350,000); AID 720511, 2013; CFBE cells, YFP halide quenching; stimulated with forskolin plus potentiator P3; % fluorescence drop versus neutral controls;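 active = mean added fluorescence quench of at least 8% versus neutral control, with both replicates also reaching 8%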;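 note: cells transiently co-express mutant CFTR-F508del with the halide-sensitive YFP; corrector assay measuring rescue of mutant channel to the surface after 24 h compound exposure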
A number is an active result; . = inactive; / = no result shown; ! = not active in a repeat; [ ] = remark or other dose. Most compounds without a hit are left out; they make up all but 2.7% or so of the library.

SMILES	EWS-Fli inh	Env fusion inh	GSIS activator	PAX8 reporter	PGC1a acetyl inh	F508del corr
Cc1ccc(S(=O)(=O)Nc2ccc3c(c2)C(=O)N([C@H](C)CO)C[C@@H](C)[C@H](CN(C)Cc2ccc4c(c2)OCO4)O3)cc1	.	/	.	.	.	.
CO[C@H]1CN(C)C(=O)c2cc(NC(=O)C3CC3)ccc2OC[C@@H](C)N(Cc2ccccc2)C[C@@H]1C	.	/	.	/	.	.
COc1ccc(CCNC(=O)CCc2nc3ccccc3[nH]2)cc1OC	.	.	90	.	.	.
O=C(C[C@H]1C=C[C@H](NC(=O)Nc2ccccc2F)[C@H](CO)O1)NCc1ccc(Cl)cc1	.	.	.	.	.	.
C[C@H](CO)N1C[C@H](C)[C@@H](CN(C)S(=O)(=O)c2ccccc2)Oc2ccc(NC(=O)CCN3CCOCC3)cc2CC1=O	.	/	.	.	.	.
COCCNC(=O)C[C@@H]1C[C@@H]2c3cc(NC(=O)Nc4ccc(F)cc4)ccc3O[C@@H]2[C@H](CO)O1	.	.	.	.	.	.
COc1ccc([Si](C)(C)[C@H]2[C@H](CCO)O[C@@]3(C(=O)N(Cc4ccccc4)c4ccc(N5CCC5=O)cc43)[C@@H]2C)cc1	.	.	/	110	.	.
C[C@@H]1CN([C@@H](C)CO)C(=O)Cc2cc(NS(=O)(=O)c3ccc(F)cc3)ccc2O[C@H]1CN(C)C(=O)Nc1cccc2ccccc12	.	/	.	/	.	.
COc1cccc(Nc2nc(N)nc(CCl)n2)c1	59	.	.	97	.	.
Cc1ccc(-c2nc(N)s[n+]2-c2ccccc2)cc1	.	.	.	/	/	.
Cc1sc2ncnc(N3CCCCC3)c2c1C	.	/	.	/	.	.
COc1ccccc1NC(=O)N(C)C[C@@H]1OCc2ccccc2-c2c(n(C)c3ccccc23)C(=O)N([C@H](C)CO)C[C@@H]1C	.	67	.	.	.	.
CCN1CCN(CCOc2ccc(Cl)cc2)CC1	.	.	.	.	.	.
C[C@@H]1CN([C@H](C)CO)C(=O)c2cccc(NC(=O)C3CCCCC3)c2O[C@@H]1CN(C)C(=O)Nc1ccc(F)cc1	.	/	.	/	.	.
C[C@H]1CN([C@@H](C)CO)C(=O)CCCn2cc(nn2)CO[C@H]1CN(C)Cc1ccncc1	.	.	.	/	.	.
CC(=O)Nc1ccc2c(c1)C(=O)N(C)[C@H]1CC[C@H](CC(=O)NCc3ccc(F)cc3)O[C@H]1CO2	.	.	.	.	.	.
Cc1ccc(OCCN2CCN(c3ncnc4sc(C)c(C)c34)CC2)cc1	/	85.3	/	/	.	/
Cc1noc(C)c1S(=O)(=O)N(C)C[C@@H]1Oc2ccc(NC(=O)Nc3ccc(F)cc3)cc2CC(=O)N([C@@H](C)CO)C[C@@H]1C	.	55[16.7 µM]	.	.	.	.
O=C(C[C@@H]1C[C@@H]2c3cc(NS(=O)(=O)c4ccc(F)cc4)ccc3O[C@@H]2[C@H](CO)O1)NCc1ccc(-c2ccccc2)cc1	.	.	.	67.5	.	.
C[C@@H](NC(=O)C[C@@H]1C[C@@H]2c3cc(NC(=O)Nc4ccccc4F)ccc3O[C@@H]2[C@@H](CO)O1)c1ccccc1	.	.	105	.	.	.
COc1cc2c(c(OC)c1OC)-c1ccc(NC(=O)c3ccccc3)c(=O)cc1[C@@H](NC(C)=O)CC2	54	.	.	.	/	.
C[C@@H]1CN([C@@H](C)CO)C(=O)c2cc(-c3ccc(C#N)cc3)cnc2O[C@@H]1CN(C)Cc1ccccn1	.	.	.	/	.	.
COc1ccc(CC(=O)Nc2cc(Cl)ccc2C(=O)O)cc1	.	.	.	.	.	.
Cc1ccc(C(=O)c2nc(C(=O)NCCO)nc3ccccc23)cc1	.	.	.	.	.	.
Cc1ccc(-c2ccc3c(c2)O[C@H](CN(C)Cc2ccccn2)[C@@H](C)CN([C@@H](C)CO)S3(=O)=O)cc1	58	.	.	/	.	12
SMILES	EWS-Fli inh	Env fusion inh	GSIS activator	PAX8 reporter	PGC1a acetyl inh	F508del corr
O=C1C(Nc2ccccc2)=C/C(=N/S(=O)(=O)c2cccs2)c2ccccc21	/	/	/	/	59	/
Oc1c(CN2CCN(c3ccccc3)CC2)cc(Br)c2cccnc12	.	.	.	85	.	.
CCN(CC)c1ccc(/C=N/NC(=O)c2nnn(-c3nonc3N)c2C(C)C)c(O)c1	/	62	.	85	/	.
Cc1ccc(S(=O)(=O)Nc2cccc3c2O[C@H](CN(C)C(=O)Nc2ccc(F)cc2)[C@H](C)CN([C@H](C)CO)C3=O)cc1	.	.	.	.	.	.
Cc1ccc(S(=O)(=O)NCc2ccncc2)cc1C	.	.	.	.	/	.
COc1ccccc1-c1cn(CC[C@@H]2CC[C@H](NS(=O)(=O)c3ccccc3C)[C@H](CO)O2)nn1	.	.	.	.	.	.
COc1ccc(NC(=O)C(=O)c2cn(CC(=O)N3CCCC3)c3ccccc23)cc1OC	.	.	.	.	.	9.3
C[C@@H]1CCCCO[C@@H](CN(C)S(=O)(=O)c2ccccc2)[C@@H](C)CN([C@H](C)CO)C(=O)c2cc(NC(=O)Nc3ccc(C(F)(F)F)cc3)ccc2O1	.	.	.	.	.	.
Cc1cc(C(F)(F)F)n(-c2nc(C(=O)NNS(=O)(=O)c3ccccc3[N+](=O)[O-])cs2)n1	.	.	.	.	110	.
NC(=S)NCc1cccnc1	.	.	.	.	/	.
COc1ccc(-c2[nH]nc3nc(N4CCN(C(=O)c5ccoc5)CC4)cc(C(F)(F)F)c23)cc1	55.1	.	.	.	.	.
CCOc1ccc(CN(C)C(=O)CCc2ccc(S(=O)(=O)N3CCCCCC3)cc2)cc1	.	65	.	.	.	.
CC(=O)/C(=C/c1ccccc1)C(=O)Nc1ccccc1C	.	.	.	.	.	/
CC(=O)c1nn(-c2ccc(Br)cc2)cc1C(=O)c1ccccc1	/	.	54	.	/	/
C[C@@H]1CCCCO[C@H](CN(C)S(=O)(=O)c2ccccc2)[C@@H](C)CN([C@@H](C)CO)C(=O)c2cc(NC(=O)Nc3ccc(C(F)(F)F)cc3)ccc2O1	.	.	.	72	.	.
Cc1ccc(S(=O)(=O)NCC[C@H]2CC[C@@H](NC(=O)c3cnccn3)[C@H](CO)O2)cc1	.	.	.	.	.	.
C[C@@H]1CN([C@@H](C)CO)C(=O)c2cccc(NC(=O)CCCCCC(=O)Nc3ccccc3N)c2O[C@H]1CN(C)S(=O)(=O)c1cn(C)cn1	.	/	.	.	.	.
CCCCn1c(CN(C)Cc2ccccc2)nc2c1c(=O)n(C)c(=O)n2C	/	72.3	/	/	/	/
COc1ccccc1N1CCN(Cc2ccc(OC)c(OC)c2OC)CC1	/	.	/	.	.	/

Bioassay records as filed in PubChem BioAssay.
